Source: PubChem BioAssay AID588814 (The Scripps Research Institute Molecular Screening Center, 2011)
Where “and” joins values, the source holds several entries; their conditions need not be identical. Equal values may be shown once. Screen size: about 360,000 compounds; about 1,200 (0.33%) were called active.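 Rule for the calls: active = activation above the run's mean compound activation plus 3 SD (cut at about 16% in these data); inactive = the rest.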 What follows is part of a selection rich in actives, with near analogues and random picks from the rest.

What follows are molecules tested against Muscarinic acetylcholine receptor M1 (Homo sapiens) (UniProt P11229) (assay: human M1 muscarinic receptor agonists, primary screen, Fluo-8 calcium fluorescence, CHO-K1 cells, HTS (AID 588814;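 note: peak over basal fluorescence ratio within a 140 s kinetic read after compound addition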)). Conditions: CHO-K1 hM1, Fluo-8 calcium fluorescence, agonist mode; at 3 µM; stronger effect = higher value; 0% DMSO, 100% acetylcholine EC100.
Chain of Muscarinic acetylcholine receptor M1 (Homo sapiens) (P11229 whole entry, looked up): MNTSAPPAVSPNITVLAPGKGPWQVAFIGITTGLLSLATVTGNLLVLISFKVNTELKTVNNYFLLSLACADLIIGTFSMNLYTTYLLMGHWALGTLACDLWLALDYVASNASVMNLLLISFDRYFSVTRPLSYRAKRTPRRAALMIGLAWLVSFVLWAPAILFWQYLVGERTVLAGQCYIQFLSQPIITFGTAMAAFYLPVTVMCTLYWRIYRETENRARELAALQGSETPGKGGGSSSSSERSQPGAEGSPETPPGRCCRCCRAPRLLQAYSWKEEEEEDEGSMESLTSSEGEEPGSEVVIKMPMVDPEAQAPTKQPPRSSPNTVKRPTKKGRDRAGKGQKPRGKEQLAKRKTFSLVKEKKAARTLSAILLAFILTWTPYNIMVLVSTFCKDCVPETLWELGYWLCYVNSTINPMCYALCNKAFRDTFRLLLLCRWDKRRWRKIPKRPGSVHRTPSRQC

activation, inactive:
Cc1ccc(S(=O)(=O)N2CCN(C(=O)CN3C(=O)NC(C)(c4ccc(Cl)cc4)C3=O)CC2)c(C)c1 (stereo unspecified) -3.67%
CC1Cc2ccccc2N1CC(=O)Nc1ccc2c(c1)OC(F)(F)O2 (stereo unspecified) -7.22%
CC(C)(C)NC(=O)NC(=O)CN1CCC(Cc2ccccc2)CC1 -13.3%
N#C/C(=C\c1ccc(N2CCOCC2)o1)C(=O)N1CCOCC1 2.53%
CCc1nc2c(OCCOc3ccccc3)cccn2c1N(C=O)Cc1ccc(OC)cc1 -6.89%
COc1ccc(OC)c(NC(=O)CN(Cc2ccc(Cl)cc2)S(C)(=O)=O)c1 -5.87%
O=C(CSc1nnc2c(n1)[nH]c1ccccc12)NC1CCCCC1 -3.41%
Cn1cccc1C(=O)NNC(=O)COc1ccc(Br)cc1 -2.51%
CCOc1ccc(C(=O)NC(C(=O)NCc2ccccn2)C(C)C)cc1 (stereo unspecified) -5.01%
CN(C)CCNC(=O)c1ccc(Cl)c2cc3ccccc3nc12 -6.82%
CC(C)C[C@H]1CN=C(Nc2ccccc2)N1CC1CCCCC1 -8.04%
CCN(CC)C(=O)C1=C(C)N(Cc2ccc(OC)cc2)C(=O)C(CC(=O)NCc2ccco2)C1 (stereo unspecified) -7.01%
Cc1c[n+]([O-])ccc1[N+](=O)[O-] -2.04%
O=C(CN1C(=O)CC(c2ccccc2)S(=O)(=O)c2ccccc21)NC1CCCC1 (stereo unspecified) -3.97%
O=C1c2ccccc2NC(c2ccccn2)N1NS(=O)(=O)c1ccccc1 (stereo unspecified) 0.48%
CN(CC(=O)NCCN1CCOCC1)S(=O)(=O)c1ccc(F)cc1 -1.7%
Cc1cccc(NC(=O)c2ccc3c(=O)n(CC4CCCO4)c(=S)[nH]c3c2)c1 (stereo unspecified) -0.37%
COc1ccc(NC(=O)C2(C)Cc3c(-c4cccc(NC(C)=O)c4)ccnc3O2)cc1 (stereo unspecified) -1.09%
CC(=O)NC(CC(=O)Nc1nc(-c2ccccc2)c(C(C)=O)s1)c1ccccc1 (stereo unspecified) -2.65%
O=C(COc1ccc(Cl)cc1)NC(=S)Nc1ccccc1N1CCOCC1 0.8%
Cc1[nH]c2ccccc2c1C(=O)COC(=O)c1c(-c2ccccc2)noc1C -5.12%
OC(c1ccc(F)cc1)c1ncc(-c2cccc(C(F)(F)F)c2)[nH]1 (stereo unspecified) 6.15%
Fc1ccccc1COc1ccccc1CNCc1ccncc1 -7.35%
CCOc1ccc(NS(=O)(=O)c2ccc(C(=O)NC3CCN(Cc4ccccc4)CC3)cc2)cc1 -4.76%
NS(=O)(=O)c1ccc(NC(=O)COC(=O)CCc2c[nH]c3ccccc23)cc1 -0.53%
COC(=O)c1ccc(CNC(=O)C2CCC(=O)N(Cc3cccc(F)c3)C2)cc1 (stereo unspecified) -0.82%
Cc1cc(N/C=C\C(=O)c2ccc(Cl)c(Cl)c2)no1 -3.12%
O=C(N/N=C1\CCSC1)c1cc(Cl)ccc1O -0.13%
CN(C(=O)CN1C(=O)NC(C)(CCc2ccccc2)C1=O)c1ccccc1 (stereo unspecified) -0.73%
Cc1ccc(CN2C(=O)N/C(=C/c3cc(C)n(-c4ccccn4)c3C)C2=O)cc1 -1.17%
Cc1ccc(C2(C)NC(=O)N(CC(=O)N3CC(=O)Nc4ccccc43)C2=O)cc1 (stereo unspecified) -1.27%
Cc1oc2nc(SCC(=O)Nc3ccc(S(N)(=O)=O)cc3)nc(NC(=O)c3ccccc3)c2c1C -4.87%
COc1ccc(CCNC2=C(Cl)C(=O)N(Cc3ccccc3)C2=O)cc1OC -3.94%
Cc1ccc(C2(C)NC(=O)N(CC(=O)Nc3ccccc3C(=O)N3CCCCC3)C2=O)cc1 (stereo unspecified) 0.58%
COc1ccc(N/N=C2/CCCCC2=O)cc1 -3.78%
COc1cc(OC)c(N2CC(C(=O)Nc3cc(Cl)ccc3N3CCOCC3)CC2=O)cc1Cl (stereo unspecified) -5.02%
Cc1ccc(-c2nnc(C)c(N3CC(C)OC(C)C3)n2)cc1 (stereo unspecified) -3.38%
O=C(c1ccc(CS(=O)(=O)c2ccccc2)o1)N1CCN(c2ccccc2)CC1 -1.41%
O=C(NN1CCOCC1)c1cccc(F)c1 -3.15%
Cc1ccc(O)c(-c2cc(C(=O)NCc3ccccc3)[nH]n2)c1 -5.25%
COc1cc(NC(=O)CN2C(=O)NC(C)(c3ccc(OC(F)F)cc3)C2=O)cc(OC)c1OC (stereo unspecified) 5.37%
COCCNc1ncnc2c1nc1n2CCCC1 -3.29%
COc1ccc(/C=C/C(=O)c2c(O)cc(OC)cc2OC)cc1 -5.79%
Nc1ncnc2c1ncn2[C@@H]1O[C@H](C(=O)NS(=O)(=O)c2c(Cl)nc3sccn23)[C@@H](O)[C@H]1O -1%
CC(C)(C)NS(=O)(=O)NC(=O)C1=C(N2CCCC2)COC1=O -5.28%
O=C(CC1SCCNC1=O)Nc1ccc(Cl)cc1 (stereo unspecified) -4.53%
C=CCNC(=S)N1CCc2[nH]c3ccccc3c2C1 2.34%
Cc1ccc(NS(=O)(=O)c2ccc3c(c2)NC(=O)CO3)cc1 2.14%
CC(C)CNC(=O)C1CCCN(S(=O)(=O)c2ccc(-n3cnnn3)cc2)C1 (stereo unspecified) -2.97%
O=c1c2ccccc2c(-c2ccccc2)nn1-c1ccccn1 -1.79%
CC(NC(=O)Nc1ccccc1)c1ccccc1 (stereo unspecified) -4.05%
NC(=O)C1CCN(C(=O)c2cn(-c3ccccc3)nc2-c2cccnc2)CC1 -0.33%
CCCN(C(=O)c1nc2nccc(C)n2n1)c1c(N)n(Cc2ccccc2)c(=O)[nH]c1=O -3.03%
CCCC1C(c2ccccc2)C(C#N)(C#N)C2(C#N)CC1(N)NC2=O (stereo unspecified) -0.06%
Cc1nn(-c2ccccc2)c(NC(=O)c2cccs2)c(-c2ccc(Cl)cc2)c1=O -7.73%
C[C@]12CCC(=O)C=C1C=CC1C2CC[C@@]2(C)C1CC[C@@]21CCC(=O)O1 (stereo partly specified) -6.36%
Cc1ccc(S(=O)(=O)N(Cc2ccc(Cl)cc2)c2ccccc2C(=O)NCc2cccnc2)cc1 -7.63%
CCOCCCN1C(=O)C2C(C(=O)Nc3ccc(OCC)cc3)C3C=CC2(O3)C1C(=O)NC1CCCCC1 (stereo unspecified) -6.34%
COc1ccc(CN2C(=O)C(CC(=O)NCCCCc3ccccc3)CC(C(=O)N3CCOCC3)=C2C)cc1 (stereo unspecified) 3.01%
c1ccc(CCC2=NCCn3cccc32)cc1 -1.99% and -6.48%
O=C(CCNS(=O)(=O)c1ccc(Br)s1)NCc1ccccc1Cl -1.35%
COc1cccc(NC(=O)N(C)C[C@@H]2Oc3ncc(Br)cc3C(=O)N([C@@H](C)CO)C[C@H]2C)c1 -2.37%
CCN1CCc2nc(NC(=O)c3cc(F)c(F)cc3Cl)sc2C1 -7.11%
CC(C)(CNC(=O)Cc1ccc(Cl)cc1Cl)N1CCOCC1 -10.7%
CC(C)CC(=O)NC(=S)NCc1ccccc1 -7.45%
CCN(CC)c1ccc(/C=N/NC(=O)CNC(=O)c2cccs2)cc1 -4.5%
CCn1c(COc2c(C)cccc2C)nnc1SCc1nc2ccccc2c(=O)[nH]1 -4.55%
CCc1nc2ccc(C(=O)N(C)CCN(C)C)cn2c1N(CC)CCOC -6.84%
CN1c2ccc(C=O)c3c(C=O)ccc(c23)N(C)C1(C)C -7.9%
NS(=O)(=O)c1ccc(NC(=O)COC(=O)c2ccco2)cc1 -0.06%
CC(=O)NC(=S)NNC(=O)c1ccc(Br)cc1 -8.87%
CC1(C(=O)NS(=O)(=O)c2cccc(F)c2)CCN1C(=O)Cc1ccc(Cl)cc1Cl (stereo unspecified) -1.39%
O=c1o[nH]c(-c2ccccc2)c1N=Nc1c(F)cccc1Cl -2.19%

activation, active:
CC(=O)OC(C)C[N+](C)(C)C (stereo unspecified) 115%
COc1cc(OC)cc(C(=O)N[C@H](C(=O)OCC(=O)NC(C)c2ccccc2)C(C)C)c1 (stereo partly specified) 18.7%
Cc1cc(O)ccc1-c1cc(C(=O)NCc2cc(C(F)(F)F)cc(C(F)(F)F)c2)[nH]n1 16.9%
COC(=O)c1ccc(CN2CCCC(C(=O)Nc3cccc(-n4cnnn4)c3)C2)cc1 (stereo unspecified) 37.4%
COc1ccc(C(=O)NC(=S)NNC(=O)CCc2ccccc2)cc1 34.7%
COc1cc(/C=C2/SC(=S)N(Cc3ccccc3)C2=O)cc(OC)c1O 24.3%
O=C(NC1CCCCC1)N1CCc2[nH]c3ccccc3c2C1 18.1%
CCCc1nc2c(c(=O)c3ccccc3n2C)c(=O)n1C1CCCCCC1 55.4%
CC(=O)Oc1ccc(Cn2c(C)c(C(=O)NCc3ccc(C#N)cc3)sc2=O)cc1 33%
Cc1ccc2nc(/C(C#N)=C\c3ccc(OC(=O)c4cccs4)cc3)[nH]c2c1 21.8%
CN1C(=O)c2cccc3c(N)ccc(c23)C1=O 118%
Cc1c2cnn(CC(=O)NCc3ccccn3)c(=O)c2c(C)n1Cc1ccc(Cl)cc1 26%
Cc1onc(-c2ccccc2)c1C(=O)NNC(=S)NC(=O)c1ccc(F)cc1 70.4%
Cc1ccc(NC(=O)CN2C(=O)NC(C)(c3ccc(Cl)cc3)C2=O)c(Br)c1 (stereo unspecified) 17.6%
Cc1cc2nc3c(=O)n(Cc4ccccc4)c(=O)[nH]c3nc2cc1N 24.8%
COc1ccc(C(=O)NNC(=S)NC(=O)c2ccccc2)cc1 34.3%
O=C(NNC(=S)NC(=O)c1cn(-c2ccccc2)nc1-c1ccccc1)c1ccncc1 16.6%
COc1ccc(C(=O)/C=C/Nc2ccccn2)cc1 55%
